According to PubChem BioAssay (EPA / NIEHS):
Values joined by “and” are separate entries in the source; they are usually repeats but may differ in a detail not shown here. Equal values may be shown once. Results filed as inconclusive are left out. Active and inactive are the calls of the source. The calls were made as follows, unless noted: active = hit-call score of the fitted dose curve at least 0.9, where 1 is the maximum; inactive = score below 0.9.

Experiments:
[1] = ATG_NFI_CIS: Attagene CIS-FACTORIAL HepG2 Assay for human Nuclear Factor I (NFI) (AID 2282989); conditions: HepG2 cis-regulatory reporter, NFI response element transcription; actives raise or lower the signal
Summary of the method: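 Cells: human liver HepG2, transiently transfected with promoter-regulated reporter transcription units. Exposure 24 h. Detection: fluorescent RT-PCR products separated by capillary electrophoresis, normalised to DMSO negative control.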

[2] = target: Myc proto-oncogene protein (Homo sapiens) (UniProt P01106); assay: ATG_Myc_CIS: Attagene CIS-FACTORIAL HepG2 Assay for human Myelocytomatosis (Myc) Proto-Oncogene Transcription Factor (AID 2282990); conditions: HepG2, Attagene cis-reporter transcription factor activity; actives raise or lower the signal
Myc proto-oncogene protein (Homo sapiens), sequence (P01106 whole entry, looked up): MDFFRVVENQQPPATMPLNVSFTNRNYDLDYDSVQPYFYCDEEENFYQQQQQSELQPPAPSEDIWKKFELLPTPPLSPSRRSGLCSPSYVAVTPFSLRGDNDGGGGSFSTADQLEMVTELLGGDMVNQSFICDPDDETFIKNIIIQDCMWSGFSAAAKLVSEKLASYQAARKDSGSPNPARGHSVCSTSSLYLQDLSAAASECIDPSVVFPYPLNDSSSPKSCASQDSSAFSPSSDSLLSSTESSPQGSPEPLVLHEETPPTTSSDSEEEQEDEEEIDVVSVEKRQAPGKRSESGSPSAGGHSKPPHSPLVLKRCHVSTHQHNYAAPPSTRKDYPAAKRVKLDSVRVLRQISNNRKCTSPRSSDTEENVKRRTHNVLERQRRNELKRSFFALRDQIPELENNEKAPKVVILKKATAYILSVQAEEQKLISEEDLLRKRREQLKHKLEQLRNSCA
Summary of the method: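 Multiplexed cis-reporter transcription in HepG2 cells after 24 h chemical treatment. Reporter mRNA measured by RT-PCR and capillary electrophoresis fluorescence; activity fitted bidirectionally against DMSO control.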

[3] = ATG_NRF2_ARE_CIS: Attagene CIS-FACTORIAL HepG2 Assay for human Nuclear Factor Erythroid 2 Related Factor 2 (NFR2) response to Antioxidant Response Elements (ARE) (AID 2282992); conditions: HepG2 Attagene ARE/NRF2 reporter, transcription factor activity; actives raise or lower the signal
Summary of the method: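 HepG2 cells transiently transfected with multiplexed cis-regulated reporter transcription units measure endogenous transcription factor activity. Reporter mRNA at 24 h is quantified by RT-PCR, fluorescent labelling and capillary electrophoresis, with bidirectional fitting relative to DMSO.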

[4] = ATG_Oct_MLP_CIS: Attagene CIS-FACTORIAL HepG2 Assay for human Octamer-Binding Transcription Factor (Oct) (AID 2282993); conditions: HepG2 Attagene cis-factorial Oct reporter, mRNA; actives raise or lower the signal
Summary of the method: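 HepG2, transient MRTU transfection, cis promoter elements; 24 h dosing; RT-PCR/CE fluorescence read-out of reporter mRNA; fit both directions vs DMSO.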

[5] = target: Cellular tumor antigen p53 (Homo sapiens) (UniProt P04637); assay: ATG_p53_CIS: Attagene CIS-FACTORIAL HepG2 Assay for human p53 Transcription Factor (AID 2282994); conditions: HepG2 p53 cis-element reporter, Attagene mRNA; actives raise or lower the signal
Cellular tumor antigen p53 (Homo sapiens), sequence (P04637 whole entry, looked up): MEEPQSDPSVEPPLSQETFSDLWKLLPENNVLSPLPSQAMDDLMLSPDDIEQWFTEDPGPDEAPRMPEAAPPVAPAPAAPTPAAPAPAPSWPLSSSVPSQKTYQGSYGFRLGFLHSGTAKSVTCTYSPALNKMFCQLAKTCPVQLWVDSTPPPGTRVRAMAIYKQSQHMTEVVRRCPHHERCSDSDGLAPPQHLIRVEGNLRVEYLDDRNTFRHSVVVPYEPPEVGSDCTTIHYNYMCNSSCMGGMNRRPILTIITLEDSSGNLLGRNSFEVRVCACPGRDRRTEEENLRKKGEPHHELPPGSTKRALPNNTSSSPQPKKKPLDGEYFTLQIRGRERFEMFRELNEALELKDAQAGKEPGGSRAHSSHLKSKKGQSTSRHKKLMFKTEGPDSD
Summary of the method: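 HepG2 cells transiently transfected with multiplexed cis-regulated reporter transcription units read endogenous TF activity. After 24 h compound exposure, reporter mRNA was quantified by RT-PCR, fluorescent labelling, HpaI digestion and capillary electrophoresis; bidirectional fits versus DMSO baseline.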

[6] = BSK_3C_TissueFactor: BioMAP Diversity Plus: 3C Assay for Tissue Factor Biomarker Activity (AID 2282997); conditions: BioMAP 3C HUVEC, tissue factor biomarker readout; actives raise or lower the signal
Summary of the method: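 Endothelial monolayers (human umbilical vein, primary) are dosed, incubated 24 h, and assayed for Tissue Factor by ELISA; DMSO serves as negative control for bidirectional fitting.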

[7] = BSK_3C_uPAR: BioMAP Diversity Plus: 3C Assay for Urokinase-type plasminogen activator receptor (uPAR) Biomarker Activity (AID 2282998); conditions: BioMAP 3C HUVEC, uPAR biomarker ELISA; actives raise or lower the signal
Summary of the method: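 A multiplexed primary-cell system built on human umbilical vein endothelium was used, with chemical present for 24 h before reading. Cell-surface uPAR was detected by ELISA; signal change in either direction counted against DMSO.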

[8] = BSK_4H_Eotaxin3: BioMAP Diversity Plus: 4H Assay for Eotaxin 3 Biomarker Activity (AID 2283000); conditions: primary human endothelial cells (HUVEC); actives raise or lower the signal
Summary of the method: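 ELISA quantitation of CCL26 (Eotaxin-3) protein from chemically dosed human vascular endothelial cells at 24 h; increases and decreases both scored relative to DMSO-treated baseline.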

[9] = target: human Peroxisome Proliferator-activated Receptor alpha (PPARa), PPARA (gene 5465) (UniProt Q07869); assay: ATG_PPARa_TRANS: Attagene TRANS-FACTORIAL HepG2 Assay for human Peroxisome Proliferator-activated Receptor alpha (PPARa) (AID 2283001; active = hit-call score of the fitted dose curve at least 0.9, where 1 is the maximum;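 as to AC50: potency for gain of reporter signal over DMSO so agonist or activator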)
human Peroxisome Proliferator-activated Receptor alpha (PPARa), PPARA (gene 5465), sequence (Q07869 whole entry, looked up, the tested form may be a part): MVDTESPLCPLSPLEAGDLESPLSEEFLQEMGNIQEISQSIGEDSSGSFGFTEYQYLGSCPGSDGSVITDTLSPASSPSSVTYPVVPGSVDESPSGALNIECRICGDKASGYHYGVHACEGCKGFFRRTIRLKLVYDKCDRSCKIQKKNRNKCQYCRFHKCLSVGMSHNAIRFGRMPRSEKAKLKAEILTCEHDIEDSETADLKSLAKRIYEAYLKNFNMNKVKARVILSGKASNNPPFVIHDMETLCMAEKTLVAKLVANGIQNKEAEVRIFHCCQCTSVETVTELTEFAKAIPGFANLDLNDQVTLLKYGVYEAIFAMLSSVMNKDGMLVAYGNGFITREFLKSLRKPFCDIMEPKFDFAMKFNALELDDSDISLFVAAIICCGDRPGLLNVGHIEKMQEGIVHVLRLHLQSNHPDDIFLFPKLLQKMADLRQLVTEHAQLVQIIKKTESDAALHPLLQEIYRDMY
Summary of the method: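 HepG2 cells transiently transfected with multiplexed GAL4-UAS reporter units and chimeric NR-Gal4 constructs were dosed for 24 h. Reporter mRNA was measured by RT-PCR with fluorescent labelling and capillary electrophoresis; gain of signal fitted against DMSO.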

Measured: AC50

CCCCCCCC(C)=O
inactive: [1] | [2] | [3] | [4] | [5]

OC1CCCCCCCCCCC1
inactive: [1] | [2] | [3] | [4] | [5]

CCCCCCCCc1ccc(Nc2ccc(CCCCCCCC)cc2)cc1
not listed: [9]
inactive: all other assays above

CCCC(C)CCC(C)=O (stereo not given)
not listed: [6] | [7] | [8]
inactive: all other assays above

CCCCCCOC(=O)C(C)CC (stereo not given)
inactive: [1] | [2] | [3] | [4] | [5]

Nc1ccc(N)c(Cl)c1
active: [1] 46.6 µM | [2] 33.4 µM | [3] 4.45 µM | [5] 33.4 µM | [8] 20 µM and 15.1 µM
inactive: [4] | [6] | [7] | [9]

O=C1c2ccccc2C(=O)C1c1nc2ccccc2c(Br)c1O
active: [3] 1.83 µM
inactive: [1] | [2] | [4] | [5]

CCCCC(CC)CCC(CC(C)C)OS(=O)(=O)O (stereo not given)
active: [3] 100 µM
inactive: [1] | [2] | [4] | [5]

CCC(CC)C(=O)O
not listed: [6] | [7] | [8]
inactive: all other assays above

C=CCOCC(O)CCl (stereo not given)
active: [3] 63 µM
inactive: all other assays above

CCCCCc1ccc(Cl)cc1
inactive: [1] | [2] | [4] | [5]
active: [3] 120 µM

COCCOCCOCCOCCOC
not listed: [6] | [7] | [8]
inactive: all other assays above

c1ccc(CNCc2ccccc2)cc1
not listed: [6] | [7] | [8]
inactive: all other assays above

CC(=O)Oc1ccc(C(C)=O)cc1
not listed: [6] | [7] | [8]
inactive: all other assays above

CCOC(=O)Cc1cccc2ccccc12
not listed: [6] | [7] | [8]
inactive: all other assays above

c1ccc2c(c1)ccc1cc3c(ccc4ccccc43)cc12
active: [3] 0.12 µM | [6] 15 nM and 41.3 nM | [8] 15 nM and 37.3 nM
inactive: all other assays above

O=S(=O)(O)CC(O)CCl (stereo not given)
active: [3] 30 µM
inactive: [1] | [2] | [4] | [5] | [9]

C=CC=CC=CCCCCC
active: [3] 20 µM
not listed: [9]
inactive: all other assays above

CNC(=S)NN
inactive: [1] | [2] | [3] | [4] | [5]

N=c1ccn2c(n1)O[C@H]1[C@H](O)[C@@H](CO)O[C@H]12
not listed: [6] | [7] | [8]
inactive: all other assays above

C=CC(C)(C)C
not listed: [6] | [7] | [8]
inactive: all other assays above

CC(C)(Oc1ccc(C2CC2(Cl)Cl)cc1)C(=O)O (stereo not given)
inactive: [1] | [2] | [3] | [4] | [5]
active: [9] 0.975 µM

OCCNCc1ccccc1
not listed: [6] | [7] | [8]
inactive: all other assays above

O=C1CCCCCCCCCCC(=O)OCCO1
not listed: [6] | [7] | [8]
inactive: all other assays above

CCC(CO)CO
not listed: [6] | [7] | [8]
inactive: all other assays above

O=C1CCCCCCCCCCCCCCCO1
active: [3] 65.2 µM | [9] 54 µM
inactive: [1] | [2] | [4] | [5]

C1=Cc2ccccc2C1
active: [3] 19.8 µM
inactive: [1] | [2] | [4] | [5] | [9]

Cc1cc(O)c(Cl)c(C)c1Cl
active: [3] 33.4 µM
inactive: [1] | [2] | [4] | [5] | [9]

CCCCCCCCCCCSCC(=O)O
inactive: [1] | [2] | [3] | [5]
active: [4] 79.2 µM | [9] 2.85 µM
